The list is not random: actives were taken first. Their share in the collection is about 1.8%.
PI5P4Ka inh: inhibitors of human PI5P4K alpha | max response, % | PI5P4Kalpha enzyme, ADP-Glo luminescence, 60 min; stronger effect = lower value | P48426 | 1.2% of 330,000 active; active means max response of -50% or lower; inconclusive means between -30% and -50%; inactive means -30% or higher; further: value at the top dose of about 77 µM
Target sequence (P48426 whole entry, looked up): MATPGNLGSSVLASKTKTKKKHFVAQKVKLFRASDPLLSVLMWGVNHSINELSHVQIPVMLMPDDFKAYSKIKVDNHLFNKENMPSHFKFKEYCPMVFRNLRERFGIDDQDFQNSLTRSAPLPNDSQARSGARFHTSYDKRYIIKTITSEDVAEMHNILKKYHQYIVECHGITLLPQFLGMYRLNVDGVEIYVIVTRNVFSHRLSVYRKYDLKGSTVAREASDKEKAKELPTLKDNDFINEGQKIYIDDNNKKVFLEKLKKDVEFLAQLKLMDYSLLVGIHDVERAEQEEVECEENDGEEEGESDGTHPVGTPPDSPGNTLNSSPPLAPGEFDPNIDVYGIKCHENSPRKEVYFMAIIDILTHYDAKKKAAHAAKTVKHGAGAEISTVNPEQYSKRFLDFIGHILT
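PI5P4Kalpha ADP-Glo assay; 5 microM ATP final; 60 min RT reaction; HEPES pH 7.4/EGTA/CHAPS, 5% DMSO; controls lacking substrate or enzyme; luminescent end-point.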
pAkt inh: Akt phosphorylation inhibition; Neuro2A IGF-stimulated pAkt S473 HTRF, 20 min; stronger effect = lower value; activity change, % for hits at 50 µM; 0.32% of 360,000 active; in the data active means activity change below about -80%; inconclusive means mostly about -51% to -80%
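Neuro2A cells (4,500/well, DMEM with 0.5% FBS) were treated with compound at a single 50 µM final concentration, stimulated with 6 nM IGF for 20 min at 37 °C, and lysed. Phospho-Akt Ser473 was read by HTRF as 665/615 ratio ×10^4.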
PI4K2A inh: blocks human PI4K2A kinase activity | purified PI4K2A, ADP-Glo luminescence, 1 h; stronger effect = lower value | 0.13% of 420,000 active | Q9BTU6 | activity change, negative = inhibition, % at 76.9 µM; in the data active means activity change below about -50%; inconclusive means mostly about -30% to -49%;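 further: -100% = wells without enzyme as full effect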
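Compounds are screened against recombinant PI4K2A using PI as substrate and ATP, the latter dispensed at 300 microM. Reactions run one hour at ambient temperature before ADP-Glo detection; full inhibition defined by wells lacking enzyme.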
Six1-Eya2 blk: Six1/Eya2 interaction inhibition; Q15475+O00167; AlphaScreen GST-Six1/His-Eya2 binding, biochemical; stronger effect = lower value; activity change, % (no concentration beside the values); 0.56% of 360,000 active
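Compounds are tested against tagged Six1 and Eya2 proteins bridged by glutathione donor and nickel acceptor beads; after a one-hour incubation at 37 °C without light, AlphaScreen emission is recorded.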
CtBP-E1A inh: CtBP/E1A binding inhibition; AlphaScreen GST-E1A/His-CtBP binding, 1536-well; stronger effect = lower value; activity change, % (test concentration not listed); 0.49% of 340,000 active
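In 5 uL wells, 23 nL compound meets equimolar GST-E1A and His-CtBP (5X stock 125 nM each) for 2 h, 37 °C. Beads (5X, 50 ug/mL) then 1 h, 37 °C, dark.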
An asterisk follows results filed as active; i = inactive; u = inconclusive; x = no result shown; ! = not active in a repeat. Unless noted, no stated cut-off is given here; in the data, active means activity change below about -65%; inconclusive means mostly about -30% to -63%; inactive means weaker than that. Unless noted, on the % scale 0 is the no-effect control and ±100 the full control effect.

SMILES | PI5P4Ka inh | pAkt inh | PI4K2A inh | Six1-Eya2 blk | CtBP-E1A inh
COc1ccc(OC)c(/C=C2\SC(=S)N(N3CCOCC3)C2=O)c1 | -8 | i | -5 | 6 | -12
CC(=O)Cc1nsc(NC(=O)c2cn(-c3ccccc3)nc2-c2ccc(Br)cc2)n1 | 0 | x | 7 | 10 | -4
Cc1ccn2c(=S)[nH]nc2c1 | -78* | i | 3 | 1 | 3
Cc1ccc(Cn2cc(CCC(=O)O)c3ccccc32)cc1 | 1 | i | 0 | 3 | -65*
COc1cccc2c1NC(C(=O)O)C1CC=CC21 (configuration not stated) | -96* | i | -21 | u | 0
Cc1ccc(C)c(NC(=O)CSc2nnc(CSc3nc(C)cc(C)n3)n2Cc2ccco2)c1 | 0 | -91%* | -2 | 1 | -3
C/C(N)=C(/C#N)C(=O)COC(=O)C1Cc2ccccc2CN1S(C)(=O)=O (configuration not stated) | -59*! | i | 9 | -10 | -5
CCOC(=O)C(C(=O)OCC)N(C#N)c1nc(OC)nc(N(C)C)n1 | -2 | -113%* | 5 | 2 | -2
CCOC(=O)C1CCN(C2=C(NS(=O)(=O)c3ccc(Cl)cc3)C(=O)c3ccccc3C2=O)CC1 | 0 | i | -8 | u | -81*
CC(=O)Nc1ccc(S(=O)(=O)Nc2ccc(-n3cnnn3)cc2)cc1 | -1 | i | -2 | 0 | x
COCCNC(=O)C1(C)CCCN(C(=O)c2c(-c3ccccc3)noc2C)C1 (configuration not stated) | -1 | i | 0 | 4 | 2
Cc1cc(O)c2c(c1)C(=O)c1cc(O)cc(O)c1C2=O | -58* | x | -22 | -2 | u
O=C(CCS(=O)(=O)c1cccc2nsnc12)NC1CCCCC1 | x | i | 0 | -1 | 2
COC(=O)CCCC(=O)N1CCOCCN(C(=O)CCCC(=O)OC)CCOCC1 | 3 | i | 8 | -12 | -10
CCOC(=O)CC[C@@]1(C(=O)OCC)C[C@@H](CC(=O)NCC23CC4CC(CC(C4)C2)C3)C(=O)N2CCCC=C21 | x | x | -1 | x | x
O=C1/C(=C\c2ccc(Br)cc2)SC(=S)N1NS(=O)(=O)c1ccccc1 | -56* | i | 6 | 4 | 9
Cc1cc(Br)ccc1NC(=O)C(Cc1ccccc1)NS(=O)(=O)c1ccc(Br)s1 (configuration not stated) | x | x | -1 | x | x
Cc1noc(C)c1COc1ccc(C(=O)N2CCCC(C(F)(F)F)C2)cc1 (configuration not stated) | -4 | i | -1 | -1 | 0
N#CC1=C(N)Oc2n[nH]c(-c3cccnc3)c2C1c1cc(F)ccc1F (configuration not stated) | -54* | i | -2 | 6 | 17
O=C1NC(=Nc2cccc(O)c2)S/C1=C\c1cccc([N+](=O)[O-])c1 | -70* | i | 5 | -11 | 3
CCC(=O)Nc1nn(C)c2nc3c(C)cccc3cc12 | -7 | -113%* | 0 | 15 | 9
CCOC(=O)N1CCN(C(=O)c2ccc(Cn3c(=S)[nH]c4cc5c(cc4c3=O)OCO5)cc2)CC1 | x | i | 4 | -7 | -8
O=C(O)CCN1C(=O)CC(N2C(=O)/C(=C/c3ccc(Cl)cc3)SC2=S)C1=O (configuration not stated) | 1 | i | -10 | -8 | -3
COc1cc(C(=O)NCc2nnc(SCC(=O)Nc3cc(C)on3)o2)cc(OC)c1OC | -3 | i | -3 | -2 | 1
Cc1ccc(C(=O)CSc2nnc(N)s2)c(C)c1 | -7 | i | 0 | 2 | -2
SMILES | PI5P4Ka inh | pAkt inh | PI4K2A inh | Six1-Eya2 blk | CtBP-E1A inh
CCCOc1cccc(C2C(C(=O)c3cc4ccccc4o3)=C(O)C(=O)N2c2cc(C)on2)c1 (configuration not stated) | -1 | i | 2 | 3 | x
CC(C)c1cccc(C2=CC(=O)C[C@H](c3ccc(F)cc3)C2)c1 | -5 | i | 6 | 2 | x
Cc1ccc(N=Nc2ccc3ccccc3c2O)cc1 | 48 | i | -11 | -88* | -1
c1cncc(-c2nnc3n2N=C(c2cccs2)CS3)c1 | x | -114%* | -6 | u | u
CCCCn1nnnc1SCC(=O)Nc1ccc2c(c1)OCCO2 | 1 | i | -5 | -1 | -1
CCOC(=O)C1(CC2CC2)CCN(Cc2cnc(-c3ccccc3C)nc2)CC1 | 5 | i | 2 | -8 | 5
CC(C)(C)n1ncc2c(=O)n(CC(=O)OCc3ccccc3)cnc21 | 2 | i | -8 | 12 | 3

Assay outcomes deposited in PubChem by National Center for Advancing Translational Sciences (NCATS).
